Results filed as inconclusive are left out. Active and inactive are the calls of the source. The calls were made as follows: active = hit-call score of the fitted dose curve at least 0.9, where 1 is the maximum; inconclusive = response in the unintended direction; inactive = score below 0.9.
These molecules were tested against Retinoic acid receptor alpha (Homo sapiens) (UniProt P10276) (assay: ATG_RARa_TRANS: Attagene TRANS-FACTORIAL HepG2 Assay for human Retinoic Acid Receptor alpha (RARa) (AID 2283005)).
Sequence of Retinoic acid receptor alpha (Homo sapiens) (P10276 whole entry, looked up): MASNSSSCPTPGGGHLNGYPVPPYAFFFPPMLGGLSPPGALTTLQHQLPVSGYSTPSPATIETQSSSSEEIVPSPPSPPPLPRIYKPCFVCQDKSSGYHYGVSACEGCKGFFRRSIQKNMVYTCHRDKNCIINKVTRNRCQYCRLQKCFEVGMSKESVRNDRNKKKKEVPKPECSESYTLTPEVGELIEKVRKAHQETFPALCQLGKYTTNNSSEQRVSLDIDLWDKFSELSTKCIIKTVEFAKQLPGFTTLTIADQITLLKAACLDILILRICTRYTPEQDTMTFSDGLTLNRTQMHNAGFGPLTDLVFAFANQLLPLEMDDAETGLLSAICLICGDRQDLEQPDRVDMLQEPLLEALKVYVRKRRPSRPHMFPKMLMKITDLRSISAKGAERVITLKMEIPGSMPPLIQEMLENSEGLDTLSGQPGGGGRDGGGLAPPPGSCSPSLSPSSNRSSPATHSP
Experimental: ATG_TRANS is a cell-based, multiplexed-readout assay that uses HepG2, a human liver cell line, with measurements taken at 24 hours after chemical dosing in a 24-well plate.ATG_RARa_TRANS is one of 30 assay component(s) measured or calculated from the ATG_TRANS assay. It is designed to make measurements of mRNA induction, a form of inducible reporter, as detected with fluorescence intensity signals by Reverse transcription polymerase chain reaction (RT-PCR) and Capillary electrophoresis technology.Data from the assay component ATG_RARa_TRANS was analyzed into 1 assay endpoint. This assay endpoint, ATG_RARa_TRANS, was analyzed in the positive analysis fitting direction relative to DMSO as the negative control and baseline of activity. Using a type of inducible reporter, measures of mRNA for gain-of-signal activity can be used to understand the reporter gene at the transcription factor-level as they relate to the gene RARA. Furthermore, this assay endpoint can be referred to as a primary readout, because this assay has produced multiple assay endpoints where this one serves a reporter gene function. To generalize the intended target to other relatable targets, this assay endpoint is annotated to the nuclear receptor intended target family, where the subfamily is non-steroidal.
Human liver HepG2 cells are transiently transfected with multiple reporter transcription units (MRTUs) in 6-well plates using FuGene 6 reagent (Roche; 3 ml FuGene/1 mg DNA). The MRTU constructs are regulated by a cis-regulating element (promoter). […] A major difference between the CIS and TRANS system is that in CIS activities of endogenous TFs are measured, whereas the TRANS assay evaluates changes in activities of exogenous, chimeric NR-Gal4 proteins. […] At the end of 24 hour incubation, total RNA was isolated using TriZol reagent (Invitrogen). The isolated RNA is then reverse-transcribed using oligo(dT) primer and Mo-MLV reverse transcriptase (Invitrogen) with DNAse I (Ambion) treatment for 30 min. The one-tenth of the produced cDNA was amplified by PCR using Taq DNA polymerase (Invitrogen) and two reporter sequence-specific primers. The PCR products were fluorescently labeled by primer extension with 6-arboxyfluorescein (6-FAM) 5'-labeled reporter sequence-specific primer (2 min at 95 C, 20 s at 68 C and 10 min at 72 C) and these products were digested with 5U of HpaI (New England Biolabs) for 2h at 37 C. The fragments were purified using Qiaquick PCR columns (Qiagen), analyzed on an ABI 3130xL genetic analyzer (Applied Biosystems) with peak positions identified by using a set of X-rhodamine (ROX)-labeled MapMarker1000 molecular weight standards (BioVentures). The raw capillary electrophoresis data was processed using Attagraph software (Attagene).

Structure (SMILES)	outcome
CC(C)(c1ccc(O)cc1)c1ccc(O)cc1	inactive
OB(O)O	inactive
CCOC(=O)[C@H](C)Oc1ccc(Oc2nc3ccc(Cl)cc3o2)cc1	inactive
CCCCCOC(=O)COc1cc(N2C(=O)C3=C(CCCC3)C2=O)c(F)cc1Cl	inactive
c1ccc2[nH]c(-c3cscn3)nc2c1	inactive
CCN(Cc1c(F)cccc1Cl)c1c([N+](=O)[O-])cc(C(F)(F)F)cc1[N+](=O)[O-]	inactive
COc1c(Cl)ccc(Cl)c1C(=O)O	inactive
CC(C)(C)[C@@H](O)[C@@H](Cc1ccc(Cl)cc1)n1cncn1	inactive
CCCCOCCOCCOCc1cc2c(cc1CCC)OCO2	inactive
CCOC(=O)c1ccc(O)cc1	inactive
CN(C)C(=O)Nc1ccc(Cl)c(Cl)c1	inactive
CCCCOC(=O)[C@@H](C)Oc1ccc(Oc2ccc(C(F)(F)F)cn2)cc1	inactive
CCOC(=O)COc1cc(-n2ncc(C(F)(F)F)c(C)c2=O)c(F)cc1Cl	inactive
COC(=O)c1cccc(C)c1S(=O)(=O)NC(=O)Nc1nc(OCC(F)(F)F)nc(N(C)C)n1	inactive
CCNc1nc(N)nc(Cl)n1	inactive
CC(C)CCCCCCc1ccc(O)cc1	inactive
CCOC(=O)NCCOc1ccc(Oc2ccccc2)cc1	inactive
CCCOC(=O)NCCCN(C)C	inactive
CCC(O)=C1C(=O)CC(C(=O)O)CC1=O (stereo unspecified)	inactive
CCCN(CCC)c1c([N+](=O)[O-])cc(C(F)(F)F)c(N)c1[N+](=O)[O-]	inactive
CCCOC(=O)c1ccc(C(=O)OCCC)nc1	inactive
O=C(Nc1ccc([N+](=O)[O-])cc1Cl)c1cc(Cl)ccc1O	inactive
CCN(CC)C(=O)c1cccc(C)c1	inactive
Cc1nn(C)c(Oc2ccccc2)c1C=NOCc1ccc(C(=O)OC(C)(C)C)cc1	inactive
COCCO	inactive
c1ccc(Nc2ccccc2)cc1	inactive
